Inconclusive results are not listed. Where a call stands in place of a potency, no number is given. Activity calls are given as the source filed them. Calls follow the shape of the dose curve; as a rule, active = well fitted inhibition curve with a large enough effect; inconclusive = small, poorly fitted or top-dose-only effect; inactive = flat fitted curve, though single readings scatter.
What follows are compounds tested on CP238 (assay: qHTS profiling for inhibitors of Plasmodium falciparum proliferation (AID 504749; also: nearly all actives have a fitted effect of over 60% in size)). Conditions: P. falciparum in erythrocytes, SYBR Green DNA, 72 h; series mostly up to 28.7 µM.
Summary of the method: (§1)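 P. falciparum-infected erythrocytes (0.3% parasitemia, 2.5% hematocrit) incubated with compound 72 h at 37 C, 5% CO2. Parasite DNA detected by SYBR Green after lysis, overnight at room temperature; normalised to 0.29 uM artemisinin and DMSO.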
`NC(N)=NCC1COc2ccccc2O1` (centres undefined) was tested, and the Potency was “inactive”.
`CC[C@H]1OC(=O)[C@H](C)[C@@H](O[C@H]2C[C@@](C)(OC)[C@@H](O)[C@H](C)O2)[C@H](C)[C@@H](O[C@@H]2O[C@H](C)C[C@H](N(C)C)[C@H]2O)[C@](C)(O)C[C@@H](C)CN(C)[C@H](C)[C@@H](O)[C@]1(C)O` was tested, and the Potency was 5.62 µM (active).
For `O=C1c2ccccc2CN2C(=O)c3ccccc3CN12`, the Potency was “inactive”.
In the case of `CC(C)CCCCCCc1ccc(O)cc1`, the Potency is reported as “inactive”.
For `N[C@@H](Cc1cc(I)c(Oc2ccc(O)c(I)c2)c(I)c1)C(=O)O`, the Potency was “inactive”.
In the case of `O=C(Nc1ccc(O)cc1)c1ccccc1O`, the Potency is reported as “inactive”.
With `C#C[C@]1(O)CC[C@@H]2[C@H]3CCC4=CC(=O)CC[C@H]4[C@H]3C(=C)C[C@@]21CC` the Potency was “inactive”.
In the case of `OCc1ccccc1`, the Potency is reported as “inactive”.
For `COc1ccc2nc(NC(=O)Nc3ccccc3)sc2c1`, the Potency was “inactive”.
With `O=C(OCc1ccccc1)c1cccnc1` the Potency was “inactive”.

These compounds were tested on CP247 in the same assay as above. Conditions: P. falciparum in erythrocytes, SYBR Green DNA, 72 h; series mostly up to 28.7 µM.
Summary of the method: as §1
For `CCOC(=O)Cc1ccc(-c2ccccc2)cc1`, the Potency was “inactive”.
`CC(=O)c1ccc2c(c1)N(CCCN1CCN(CCO)CC1)c1ccccc1S2` was tested, and the Potency was 11.2 µM (active).
`C[C@H](CCC(=O)O)[C@H]1CC[C@H]2[C@@H]3CC[C@@H]4C[C@H](O)CC[C@]4(C)[C@H]3C[C@H](O)[C@]12C` was tested, and the Potency was “inactive”.
In the case of `CNC(=O)c1c(I)c(C(=O)NCC(=O)Nc2c(I)c(C(=O)O)c(I)c(C(=O)NCCO)c2I)c(I)c(N(C)C(C)=O)c1I`, the Potency is reported as “inactive”.
In the case of `S=C1SCN(Cc2ccccc2)CN1Cc1ccccc1`, the Potency is reported as “inactive”.
With `Nc1ccc(N=Nc2ccccc2)c(N)n1` the Potency was “inactive”.
For `O=P(O)(O)OP(=O)(O)O`, the Potency was “inactive”.
`OC/C=C/c1ccccc1` was tested, and the Potency was “inactive”.
With `CN(C)CCC=C1c2ccccc2C(C)(C)c2ccccc21` the Potency was “inactive”.
With `O=C1c2ccccc2C(=O)C1c1ccc(Cl)cc1` the Potency was “inactive”.
`CC(=O)Oc1cccc2c1C(=O)c1c(OC(C)=O)cc(C(=O)O)cc1C2=O` was tested, and the Potency was “inactive”.
With `CC[C@H]1OC(=O)[C@H](C)[C@@H](O[C@H]2C[C@@](C)(OC)[C@@H](O)[C@H](C)O2)C(C)[C@@H](O[C@@H]2O[C@H](C)C[C@H](N(C)C)[C@@H]2O)[C@](C)(OC)C[C@@H](C)C(=O)[C@H](C)[C@@H](O)[C@]1(C)O` (some centres undefined) the Potency was “inactive”.
With `CCCCCCCCCCCCCCCCCC[N+](C)(C)CCC[Si](OC)(OC)OC` the Potency was “inactive”.
With `CC(=O)Nc1ccc(NC(=S)NC(=O)c2ccc(C(C)(C)C)cc2)cc1` the Potency was “inactive”.
For `CC(=O)Nc1c(I)c(C(=O)O)c(I)c(N(C)C(C)=O)c1I`, the Potency was “inactive”.
For `c1ccc2c(c1)Sc1ccccc1N2CCN1CCCC1`, the Potency was 7.08 µM (active).
In the case of `O=C1c2ccccc2CN2C(=O)c3ccccc3CN12`, the Potency is reported as “inactive”.
`Cn1c(O)c(N=NC(N)=S)c2ccccc21` was tested, and the Potency was 8.91 µM (active).
In the case of `O=C(OCc1ccccc1)c1cccnc1`, the Potency is reported as “inactive”.

From PubChem BioAssay (NCATS)
Potency is read from the fitted curve at half-maximal effect.
